Records with an inconclusive call do not appear. A number with no mark means an inactive call. The source made the active and inactive calls. Unless noted, the call rests on the fitted dose curve.

One assay in a line: Cell Viability - LYMP1-002 - Assay at 40 hr (AID 994; active means well fitted cell-killing curve with a large enough effect;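 further: 0% = DMSO only and full inhibition = 92 µM tetraoctylammonium bromide; nearly all actives have a fitted effect of over 60% in size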). The settings on record: LYMP1-002 lymphoblastoid cell viability; series mostly up to 92.2 µM; viability change, negative = cytotoxic: at the top concentration. The essentials:
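qHTS cytotoxicity; 2500 cells/well, 5 hr 37 C settle, compound 40 hr 37 C. CellTiter-Glo, 30 min RT, luminescence (ATP). Concentration-response, Hill fit → AC50. Pos. ctrl tetraoctylammonium bromide.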
Regarding `ClC1=C(Cl)C2(Cl)C3C4C=CC(C4)C3C1(Cl)C2(Cl)Cl` (stereo unspecified), the “viability change, negative = cytotoxic” value was -22.3%.
As to `O=C(O)COc1ccc(Cl)cc1Cl`, the Potency result is “inactive”.
Take `COC(=O)NC(=S)Nc1ccccc1NC(=S)NC(=O)OC`: the “viability change, negative = cytotoxic” value is -23.8%.
On the same count and under the same terms, the value for `C/C=C/c1ccc2c(c1)OCO2` was -0.515%; that for `COP(=S)(OC)Oc1ccc([N+](=O)[O-])cc1` was -9.89%.
Turning to `C=CCc1ccc(OC)cc1`, the “viability change, negative = cytotoxic” value is 1.05%.
Same read-out and setting: the value for `ClC1=C(Cl)C2(Cl)C3C(Cl)C=CC3C1(Cl)C2(Cl)Cl` (stereo unspecified) was -23.9%.
Same read-out and setting: the value for `CNC(=O)O/N=C/C(C)(C)SC` was -6.97%; that for `c1ccc(N=Nc2ccccc2)cc1` was 1.73%.

A short description of another assay: qHTS Assay for Lipid Storage Modulators (AID 1519). Further: on the % scale 0 is the no-effect control and ±100 the full control effect. The settings on record: Drosophila S3 cells, BODIPY lipid droplet/cell ratio, laser cytometry; at 57.5 µM (top of the series); cells loaded with oleic acid. Put shortly:
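Cells seeded at 5,000 per well were treated with compounds over a concentration series and loaded with oleic acid (400 uM, as added). Lipid droplet fluorescence (488 nm excitation, 500-530 nm channel) was read by laser-scanning cytometry and normalized to 20 uM Triacsin C.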
As for `N#Cc1ccc(CN2CC[C@@]3(CCCN(C(=O)Oc4ccccc4)C3)C2)cc1`, the activity change, negative = inhibition is 4.98%.
Consider `O=C(Oc1ccccc1)N1CCC2(CCN(Cc3ccccc3)CC2)CC1`, for which the activity change, negative = inhibition was 2.23%.
On the same count and under the same terms, for `CN1CCC2(CC1)CCN(C(=O)Oc1ccccc1)CC2` the value was 2.73%; for `O=C(Nc1cccc(F)c1)N1CC2(CCN(C(=O)Oc3ccccc3)CC2)C1`, 5.68%.
With `CCNc1nc(Cl)nc(NC(C)C)n1`, the activity change, negative = inhibition was 7.77%.
The same measure, in the same setting: the value for `ClC1=C(Cl)C2(Cl)C3C4CC(C5OC45)C3C1(Cl)C2(Cl)Cl` (stereo unspecified) was 3.37%.
In the case of `CN1CC[C@@]2(CCCN(C(=O)c3ccco3)C2)C1`, the activity change, negative = inhibition is 5.37%.
On the same count and under the same terms, the value for `CCOCN(C(=O)CCl)c1c(C)cccc1CC` was 0.371%; that for `ClC(Cl)=C(c1ccc(Cl)cc1)c1ccc(Cl)cc1` was 9.37%.
On the same count and under the same terms, the value for `c1cnc(N2CC[C@@]3(CCCNC3)C2)nc1` was 6.19%; that for `ClC1=C(Cl)C2(Cl)C3C4C=CC(C4)C3C1(Cl)C2(Cl)Cl` (stereo unspecified) was 4.06%.
On the same count and under the same terms, the value for `COc1ccccc1CN1CC[C@@]2(CCCN(C(=O)Oc3ccccc3)C2)C1` was 7.75%; that for `O=C(Nc1cccc(F)c1)N1CC[C@@]2(CCCN(C(=O)Oc3ccccc3)C2)C1` was 7.1%; that for `Cc1ccccc1-c1cncnc1NCCc1cnc[nH]1` was 6.91%.
For the compound `O=C(Nc1ccccc1)N1CC[C@@]2(CCCNC2)C1`, the activity change, negative = inhibition was -3.27%.
Regarding `CN1CCCC2(CCN(C(=O)c3ccncc3)CC2)C1`, the activity change, negative = inhibition is 2.07%.
As for `CC(C)CN1CCC2(CC1)CCN(C(=O)Oc1ccccc1)CC2`, the activity change, negative = inhibition was 3.6%.
The same measure, in the same setting: for `O=C(O)COc1ccc(Cl)cc1Cl` the value was -1.59%; for `CC(C)CN1CC2(CCN(C(=O)c3ccncc3)CC2)C1`, -1.63%; for `COC(=O)NC(=S)Nc1ccccc1NC(=S)NC(=O)OC`, 3.23%.
As to `C/C=C/c1ccc2c(c1)OCO2`, the activity change, negative = inhibition was 7.07%.
The same measure, in the same setting: for `N#Cc1ccc(CN2CCC3(CC2)CCN(C(=O)Oc2ccccc2)CC3)cc1` the value was 0.91%; for `O=C(Nc1cccc(F)c1)N1CCC2(CC1)CCN(C(=O)Oc1ccccc1)CC2`, -7.04%.
With `N#Cc1ccc(CN2CCCC3(CCN(C(=O)Oc4ccccc4)CC3)C2)cc1`, the activity change, negative = inhibition is 1.3%.
Still for that read-out and setting: for `CS(=O)(=O)N1CCC2(CC1)CN(Cc1ccncc1)C2` the value was 4.09%.
On the same count and under the same terms, the value for `O=C(c1ccncc1)N1CCC2(CC1)CN(Cc1ccccc1)C2` was -1.45%.
On the same count and under the same terms, the value for `O=S1OCC2C(CO1)C1(Cl)C(Cl)=C(Cl)C2(Cl)C1(Cl)Cl` (stereo unspecified) was 5.66%; that for `C=CCc1ccc(OC)cc1` was 1.63%.
In the case of `c1ccc(N2CC[C@@]3(CCCNC3)C2)nc1`, the activity change, negative = inhibition was 2.13%.
For the compound `CC(C)C[C@H]1C(=O)N2CCCC2[C@]2(O)O[C@](NC(=O)[C@@H]3C=C4c5cccc6[nH]c(Br)c(c56)C[C@H]4N(C)C3)(C(C)C)C(=O)N12` (stereo partly specified), the activity change, negative = inhibition is -0.407%.
Still for that read-out and setting: the value for `c1ccc(N2CCC3(CCNCC3)CC2)cc1` was -3.07%; that for `COC(=O)N1CCC2(CCN(CC(C)C)CC2)CC1` was 0.631%; that for `ClC1=C(Cl)C2(Cl)C3C(Cl)C=CC3C1(Cl)C2(Cl)Cl` (stereo unspecified) was 4.59%.
Turning to `CNC(=O)O/N=C/C(C)(C)SC`, the activity change, negative = inhibition was 7.39%.
As for `c1ccc(N=Nc2ccccc2)cc1`, the activity change, negative = inhibition was -5.75%.
On the same count and under the same terms, the value for `CCc1cccc(CC)c1N(COC)C(=O)CCl` was 1.98%; that for `c1cc(CN2CCC3(CCNCC3)CC2)ccn1` was 4.55%.

For the origin of these results see PubChem BioAssay (NCATS).
